Most compounds without a hit are left out; they make up all but 7.4% or so of the library.
SNCA expr inhib: SNCA gene expression inhibition; 140,000 tested, 0.17% active; AID 1671194; Potency, µM (series often up to 57.2 µM), actives largely listed as inhibitors; HEK-293 SNCA-luciferase knock-in, luminescence, 24 h; note: nearly all actives have a fitted effect of over 45% in size
NPR1 antag: blocks ANP-stimulated signaling of human Npr1 receptor | P16066 | HEK293 hNpr1 GloSensor cGMP, ANP-stimulated luminescence | Potency, µM (titrated, usually from 46.3 µM), usual class: inhibitors | 76,000 tested, 1.6% active | AID 1347048; calls by dose curve; note: nearly all actives have a fitted effect of over 60% in size
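HEK293 cells stably expressing human Npr1 and cGMP GloSensor pGS-40F, loaded 2 h with 2% GloSensor reagent, given compound 30 min at room temperature. Luminescence read before and 20 min after 0.1 nM hNppA.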
HEK293 tox: kills HEK 293 cells | 94,000 tested, 6.6% active | AID 1345083 | Potency, µM (doses to about 115 µM), most hits filed as inhibitors | HEK 293 viability, ATP luminescence (CellTiter-Glo), 48-72 h; note: nearly all actives have a fitted effect of over 60% in size
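HEK 293 cells seeded at 250 cells/well were exposed to compound for 48 or 72 hr at 37 degree Celsius. Viability taken as ATP content by CellTiter-Glo luminescence.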
NIH3T3 tox: NIH 3T3 cell cytotoxicity | NIH 3T3 viability, CellTiter-Glo ATP luminescence, 48-72 h | 94,000 tested, 4.3% active | Potency, µM (doses to about 96.7 µM), usual class: inhibitors; note: nearly all actives have a fitted effect of over 55% in size
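First NIH 3T3 cells are plated at 400 cells/well; next compound is pinned in; then plates incubate 48 or 72 hr at 37 °C; finally CellTiter-Glo is added and luminescence read after 10 min.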
Luciferase inh: blocks purified firefly luciferase enzyme activity | P08659 | purified P. pyralis luciferase, luminescence, biochemical | Potency, µM (series often up to 115 µM), actives largely listed as inhibitors | 76,000 tested, 2.5% active; note: nearly all actives have a fitted effect of over 65% in size
Target sequence (P08659 whole entry, looked up): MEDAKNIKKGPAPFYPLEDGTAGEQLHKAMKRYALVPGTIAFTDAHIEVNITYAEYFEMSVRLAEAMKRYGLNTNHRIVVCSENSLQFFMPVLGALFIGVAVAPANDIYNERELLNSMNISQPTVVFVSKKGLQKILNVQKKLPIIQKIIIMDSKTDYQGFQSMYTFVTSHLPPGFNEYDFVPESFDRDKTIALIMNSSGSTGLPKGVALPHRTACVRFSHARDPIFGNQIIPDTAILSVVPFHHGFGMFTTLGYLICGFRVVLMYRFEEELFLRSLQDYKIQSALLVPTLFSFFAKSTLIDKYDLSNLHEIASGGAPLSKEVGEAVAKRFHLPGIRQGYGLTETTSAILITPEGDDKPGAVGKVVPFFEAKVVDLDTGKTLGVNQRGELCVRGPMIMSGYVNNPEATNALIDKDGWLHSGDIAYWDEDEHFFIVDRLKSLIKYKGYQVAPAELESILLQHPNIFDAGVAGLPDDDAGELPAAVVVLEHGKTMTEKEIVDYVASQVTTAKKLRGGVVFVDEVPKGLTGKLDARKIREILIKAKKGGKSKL
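Biochemical qHTS: compound (6-point titration) added to 10uM D-luciferin plus 10uM ATP in Tris acetate pH 7.5 buffer with Mg, Tween-20 and BSA, then purified enzyme at 10nM; light output imaged.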
HEK293 viab: cell viability loss counter-screen. HEK-293-SNCA-luc viability, GF-AFC fluorescence, 24 h. Potency, µM (doses to about 57.1 µM), most hits filed as cytotoxic. 150,000 tested, 0.12% active; note: nearly all actives have a fitted effect of over 30% in size
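HEK-293-SNCA-luc cells (1500/well) plated 24 h, then exposed 24 h to a dilution series; GF-AFC added 30 min at 37C, fluorescence 405/540 nm; normalised to medium-only and DMSO wells, Hill fit.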
A number is an active result. Unless noted, calls come from the whole dose curve; as a rule, active = well fitted curve in the direction sought with a large enough effect; inconclusive = small, poorly fitted or top-dose-only effect, or another doubt; inactive = no such curve, though single readings can be large; an effect the other way counts as inactive or inconclusive.

`Cc1nn(-c2ccccc2)c2c1C(C(C)C)N(C1CCN(C(=O)c3ccccc3)CC1)C2=O` (stereo not given) gave HEK293 tox 45µM and NIH3T3 tox inconclusive.
`Cc1cccc(C)c1NC(=O)Cn1c(=O)n(-c2ccccc2)c(=O)c2c1cc(C)n2C` gave SNCA expr inhib inactive, NPR1 antag inactive, HEK293 tox inactive, NIH3T3 tox inactive, Luciferase inh inactive and HEK293 viab inactive.
For CC(C)c1nc(N(C)Cc2cc(-c3cccnc3)no2)c2cnn(C)c2n1 the results were SNCA expr inhib inactive, NPR1 antag inactive, HEK293 tox inconclusive, NIH3T3 tox inconclusive, Luciferase inh inactive and HEK293 viab inactive.
For O=C(c1cnccn1)N1CC(F)(F)C[C@H]1c1nc(C2CC2)no1 the results were SNCA expr inhib inactive, NPR1 antag inactive, HEK293 tox inactive, NIH3T3 tox inactive, Luciferase inh inactive and HEK293 viab inactive.
`Cc1nn(-c2ccccc2)c2c1C(C(C)C)N(C1CCN(C(=O)c3ccc(F)cc3)CC1)C2=O` (stereo not given) gave HEK293 tox 35µM and NIH3T3 tox inconclusive.
`O=C(Nc1ccc2c(N3CCCCC3)ncnc2c1)c1ccc(F)cc1` gave SNCA expr inhib inactive, NPR1 antag inactive, HEK293 tox inconclusive, NIH3T3 tox 28.2µM, Luciferase inh inconclusive and HEK293 viab inactive.
Screening CC1=NS(=O)(=O)N(Cc2ccccc2)C=C1C(=O)OCc1nc(-c2ccccc2)no1 returned SNCA expr inhib inactive, NPR1 antag inactive, HEK293 tox inconclusive, NIH3T3 tox inconclusive, Luciferase inh inactive and HEK293 viab inactive.
`CC1(CCCCc2ccccc2)COc2ccc(C(=O)NCCN3CCOCC3)cc2N1` (stereo not given) gave SNCA expr inhib inconclusive, NPR1 antag inactive, HEK293 tox 89µM, NIH3T3 tox 79µM, Luciferase inh inactive and HEK293 viab inactive.
Screening O=C(NC1CCCCC1)N1CCC(c2nc(C3CCOCC3)no2)CC1 returned SNCA expr inhib inconclusive, NPR1 antag inactive, HEK293 tox inactive, NIH3T3 tox inactive, Luciferase inh inactive and HEK293 viab inactive.
For CS(=O)(=O)N(C1CCOCC1)C1CN(C(=O)CCc2c[nH]c3ccccc23)C1 the results were SNCA expr inhib inactive, NPR1 antag inactive, HEK293 tox inconclusive, NIH3T3 tox inactive, Luciferase inh inactive and HEK293 viab inactive.
COC(=O)N1CCCC(c2nn(-c3ccccn3)c(=O)[nH]2)C1 (stereo not given) was read as SNCA expr inhib inactive, HEK293 tox inactive, NIH3T3 tox inactive and HEK293 viab inactive.
Screening COc1ccc(C(=O)Nc2ccc3nc4c(c(Nc5ccccc5OC)c3c2)CCCC4)c(OC)c1 returned SNCA expr inhib inactive and HEK293 viab inactive.
`CN(Cc1cccnc1)c1nc2c(c(=O)[nH]1)CCN(Cc1ccc(F)cc1F)CC2` gave SNCA expr inhib inactive, NPR1 antag inactive, HEK293 tox inconclusive, NIH3T3 tox inconclusive, Luciferase inh inactive and HEK293 viab inactive.
For O=C(N[C@H]1CCN2C(=O)c3cc(-c4ccc(Cl)cc4)ccc3NC(=O)[C@H]12)c1cccs1 the results were SNCA expr inhib inactive, NPR1 antag inactive, HEK293 tox inconclusive, NIH3T3 tox inconclusive, Luciferase inh 11.2µM and HEK293 viab inactive.
`COc1cc(C(=O)N2CCc3c([nH]c4ccccc34)C2c2ccc(F)cc2)cc(OC)c1OC` (stereo not given) gave SNCA expr inhib inconclusive and HEK293 viab inactive.
Cc1ccc(-c2noc([C@@H]3Cc4nc[nH]c4CN3Cc3ccc(CO)o3)n2)cc1 was read as SNCA expr inhib inconclusive, NPR1 antag inactive, HEK293 tox inactive, NIH3T3 tox inactive, Luciferase inh 63.1µM and HEK293 viab inactive.
For Clc1ccc(-c2cnc([C@@H]3COCCN3Cc3cnc4ccccc4c3)[nH]2)s1 the results were SNCA expr inhib inactive, NPR1 antag inconclusive, HEK293 tox 89µM, NIH3T3 tox inconclusive, Luciferase inh inactive and HEK293 viab inactive.
`CCOc1ccc(C(=O)NC2CCCN(c3cc(-c4ccc(F)cc4)[nH]n3)C2)cc1OCC` (stereo not given) gave SNCA expr inhib inactive, NPR1 antag inactive, HEK293 tox 28.2µM, NIH3T3 tox 31.6µM, Luciferase inh inactive and HEK293 viab inactive.
For CC(Cn1cncn1)C(=O)N1CCc2onc(-c3ccc(F)c(F)c3)c2C1 (stereo not given) the results were SNCA expr inhib inactive, NPR1 antag inactive, HEK293 tox inconclusive, NIH3T3 tox inactive, Luciferase inh inactive and HEK293 viab inactive.
Screening C=CCOC(=O)C1=C(C)N=C2SC=C(CC(=O)N3CCOCC3)N2C1c1ccc(C)cc1C (stereo not given) returned SNCA expr inhib inactive, NPR1 antag inconclusive, HEK293 tox inconclusive, NIH3T3 tox inactive, Luciferase inh inconclusive and HEK293 viab inactive.
For Cc1ccc(-c2cccc(CN3CCCC(NC(=O)c4c(C)noc4C)C3)c2)cc1Cl (stereo not given) the results were SNCA expr inhib inconclusive, HEK293 tox 22.4µM, NIH3T3 tox inconclusive and HEK293 viab inactive.
`O=C(c1n[nH]c2ccccc12)N1CCC2(CC1)CC(N1CCCCC1)CCO2` (stereo not given) gave SNCA expr inhib inactive, NPR1 antag inactive, HEK293 tox inactive, NIH3T3 tox inactive, Luciferase inh inactive and HEK293 viab inactive.
O=C(NC1CCOCC1)C1CCCCN1Cc1ccc(-c2cccs2)cc1 (stereo not given) was read as SNCA expr inhib inactive, HEK293 tox 45µM, NIH3T3 tox inconclusive and HEK293 viab inactive.
For OC(c1cccc(C(F)(F)F)c1)c1nc(Nc2ccc(F)cc2)n[nH]1 (stereo not given) the results were SNCA expr inhib inactive, NPR1 antag inactive, HEK293 tox 79µM, NIH3T3 tox inconclusive, Luciferase inh inactive and HEK293 viab inactive.
Screening Cc1cc(OC2CN(Cc3ccc(C#N)cc3)C2)ccc1F returned SNCA expr inhib inactive, NPR1 antag inconclusive, HEK293 tox inconclusive, NIH3T3 tox inconclusive, Luciferase inh inactive and HEK293 viab inactive.
For Cc1nc(-c2ccc(F)cc2)n(CC(=O)Nc2cc(C(F)(F)F)ccc2Cl)c(=O)c1CCO the results were SNCA expr inhib inactive, NPR1 antag inactive, HEK293 tox 32µM, NIH3T3 tox inconclusive, Luciferase inh inactive and HEK293 viab inactive.
Screening Cc1noc(C)c1-c1cc2cc(CN3CCN(C)CC3)oc2c(NC2CCN(C)CC2)n1 returned SNCA expr inhib inactive, NPR1 antag inactive, HEK293 tox inconclusive, NIH3T3 tox 89.1µM, Luciferase inh inactive and HEK293 viab inactive.
